This is an account of results in PubChem BioAssay AID1259343 (VanderVen Lab, College of Veterinary Medicine, Cornell …, 2017).

The campaign covered roughly 6,200 compounds. About 2,900 (47%) were called active. Rule as the data show it: active = inhibition above about 50%; inactive = the rest. The set was probably picked from earlier hits. Some of the results follow.

The assay in a line: Mycobacterium tuberculosis growth inhibition, primary screen (AID 1259343). To be noted: inhibition: at 10 µM, active compounds read high; outcome: 10 uM.
By inhibition is commonly meant the relative decrease from the control value, in per cent. `Cc1ccc(C(=O)C(C#N)C(=O)C2CCCC(C(F)(F)F)C2)s1` (stereo unspecified): the inhibition is 101% (active).

Consider `Cc1ccc(-c2nnn(CC(=O)N3CCCCCC3)n2)cc1`, for which the inhibition was 15.3% (inactive).

As for `Cc1ccccc1-c1noc(-c2cccc(NC(=O)CCN3CCCO3)c2)n1`, the inhibition is 19.4% (inactive).

As for `COCC(=O)N1CCC(C(=O)Nc2cccc(-c3cccc(Cl)c3)c2)CC1`, the inhibition result is “inactive”.

With `CCc1ccc(C(CNC(=O)Cc2ccc(C(F)(F)F)cc2)N(C)C)cc1` (stereo unspecified), the inhibition is 19.9% (inactive).

As to `CC(C)N1CCN(Cc2ccc(C#CC(C)(C)O)s2)CC1CCO` (stereo unspecified), the inhibition was 77.8% (active).

For `CSc1cccc(NC(=O)Cc2csc(N3CCCC3=O)n2)c1`, the inhibition is 70.3% (active).

Regarding `COc1ccc(C(=O)NCCCn2cccn2)cc1OC1CCN(C(C)=O)CC1`, the inhibition was 17.6% (inactive).

In the case of `Cc1ccc(C2(O)CCN(c3noc(-c4ccccc4)n3)CC2)nc1`, the inhibition was 16.2% (inactive).

With `O=C(CSc1ccc2nc(-c3ccccc3)cn2n1)c1ccccc1`, the inhibition was 65.7% (active).

Take `CCCCNC(=O)CSc1nnc(Nc2ccc(CC)cc2)s1`: the inhibition was 45.2% (inactive).

For `O=C(C1COc2ccccc2O1)N1CCc2onc(-c3cccc(F)c3)c2C1` (stereo unspecified), the inhibition is 10.6% (inactive).

Regarding `Cc1nn(C)c(Cl)c1CNc1ccccc1`, the inhibition was 5.19% (inactive).

Regarding `N#Cc1ccc(CNc2ccccc2Br)cc1`, the inhibition is 49.2% (inactive).

`Cc1ccc(OCC(=O)NC2CCCC(C)C2C)cc1` (stereo unspecified): the inhibition was 60% (active).

Turning to `CC(C)Sc1n[nH]c(=S)s1`, the inhibition is -48.8% (inactive).

For `O=C(CSc1nnc(CCn2ccc(=O)[nH]c2=O)o1)N1CCc2ccccc2C1`, the inhibition was 4.33% (inactive).

In the case of `Cc1nc2c(-c3ccccc3)c[nH]n2c(=O)c1C`, the inhibition is 23.2% (inactive).

With `O=C(OCC(=O)N1CCN(c2ccc(F)cc2)CC1)c1ccc(O)cc1`, the inhibition was 87.3% (active).

For `CCN1CC(CN(C)C(=O)Nc2nc3ccccc3s2)Oc2ccccc21` (stereo unspecified), the inhibition is 12.4% (inactive).

Consider `CCCCc1ccc(NC(=O)CSc2n[nH]c(=O)c3cc(-c4ccco4)nn23)cc1`, for which the inhibition is 98.1% (active).

For the compound `Clc1ccc(Sc2ncccn2)cc1`, the inhibition was 2.73% (inactive).

For the compound `Cc1cc(OCC2CN(C(=O)COCc3ccccc3)CCO2)ccc1Cl` (stereo unspecified), the inhibition was 50.5% (active).

As to `c1ccc(CCCc2nnnn2CC2CCOC2)cc1` (stereo unspecified), the inhibition was 65.2% (active).

For the compound `Cc1cc(OCc2nc(C(=O)NCC(C)C)cs2)ccc1Cl`, the inhibition is 8.24% (inactive).

For the compound `CCOC(=O)c1nn(-c2cccc(Cl)c2)c2nc(-c3cccs3)c(C#N)c(=O)n12`, the inhibition is 52.1% (active).

In the case of `O=c1nc(SC/C=C/c2ccccc2)nc2ccccn12`, the inhibition is -19.1% (inactive).

With `COc1ccccc1N1C(=O)CC(SC(N)=N/N=C(C)\C=C\c2ccc(N(C)C)cc2)C1=O` (stereo unspecified), the inhibition is -2.66% (inactive).

As to `CCc1[nH]n(-c2ccc(Cl)c(Cl)c2)c(=O)c1C1=C(N(C)C2CCCCC2)C(=O)N(c2ccccc2F)C1=O`, the inhibition was 65.4% (active).

On to `COc1ccc(C)cc1NC(=O)N1CCN(CCCOC(c2ccc(Cl)cc2)c2ccc(Cl)cc2)CC1`, for which the inhibition is -0.67% (inactive).

Take `CCc1cnc(N2CC[C@@H](c3ccc4ccccc4c3)[C@H](O)C2)nc1`: the inhibition is 86.1% (active).

Take `COc1ccccc1/C=C/C=C1N=C(/C=C/c2ccc(C)cc2)OC\1=O`: the inhibition is 81.8% (active).

For the compound `CC(NC(=O)c1cc(C2CC2)on1)c1cc(Cl)ccc1Cl` (stereo unspecified), the inhibition is 56.5% (active).

On to `CCC(C)(C)C1CCC2(CC1)NCCc1c2[nH]c2ccccc12` (stereo unspecified), for which the inhibition is 0.19% (inactive).

In the case of `Cc1csc(NC(=O)C(C)Oc2cccc(Cl)c2)n1` (stereo unspecified), the inhibition is 81.2% (active).

Consider `Cc1ccccc1CCC1CCCN(Cc2nnc(-c3ccco3)o2)C1` (stereo unspecified), for which the inhibition was 2.39% (inactive).

With `Cc1cc(Cn2ccnc2-c2cc3ccc(F)cc3[nH]c2=O)on1`, the inhibition was -7.89% (inactive).

`Cc1ccc(N(CC(=O)O)S(C)(=O)=O)cc1C`: the inhibition was 92.8% (active).

For the compound `N#Cc1cc(C(=O)c2cc(Cl)cc(Cl)c2O)cn(-c2nccs2)c1=O`, the inhibition was 25.4% (inactive).

As to `C=CCn1c(-c2ccc(Cl)cc2Cl)csc1=Nc1cccc(O)c1`, the inhibition was -10.5% (inactive).

Turning to `COCC(=O)N1CCC(C(=O)Nc2ccc(-c3cccc(C)c3)cc2)CC1`, the inhibition entry is “inactive”.

Take `C=CCSc1nnc(-c2sc3ccccc3c2Cl)o1`: the inhibition is 66.8% (active).

As for `Cc1cc(=O)[nH]c(-n2nc(C)cc2NC(=O)C(C)Oc2ccccc2)n1` (stereo unspecified), the inhibition is 99.8% (active).

Turning to `O=C(Nc1ccc(Oc2ccc(Cl)cc2)c(Cl)c1)c1cc(I)cc(I)c1O`, the inhibition was 101% (active).

`COCCN(C)C(=O)c1cc(COc2cc(C)c(Cl)c(C)c2)on1`: the inhibition result was “inactive”.

`c1csc(-c2noc(CN3CCCC(c4nc5ccccc5o4)C3)n2)c1` (stereo unspecified): the inhibition entry was “inactive”.

Regarding `Cn1ccc(C(=O)Nc2ccccc2N2CCc3sccc3C2)cc1=O`, the inhibition was 63.6% (active).

Regarding `C=CCNCC(=O)N(Cc1ccccc1)Cc1ccc(C)s1`, the inhibition was 21.1% (inactive).

For `O=C(CCl)N1CCN(c2ncc(C(F)(F)F)cc2Cl)CC1`, the inhibition is 67.7% (active).

In the case of `O[C@@H]1CNCC[C@H]1CNCc1cccc(Oc2cccc(C(F)(F)F)c2)c1`, the inhibition is 9.4% (inactive).

`CCN(CC)C(=O)COC(=O)c1cc(-c2cc(C)sc2C)nc2onc(C)c12`: the inhibition was -34.1% (inactive).

As to `CC(C)(C)c1csc(NC(=O)c2ccc(Cl)s2)n1`, the inhibition was -24% (inactive).

Turning to `COc1ccc(/C=C/CN2CCN(c3cc(-n4cccn4)ncn3)CC2)cc1`, the inhibition was 89.8% (active).

`Oc1ccc(NC(=S)Nc2ccc(OC(F)F)cc2)cc1`: the inhibition was 94.3% (active).

For the compound `Cc1ccc(-c2c(N)n[nH]c2C(F)(F)F)cc1`, the inhibition is 32% (inactive).

For `CC(C)(C)C(=O)C=c1[nH]c(=O)c(=Cc2c(F)c(F)c(F)c(F)c2F)s1`, the inhibition was 101% (active).

In the case of `Clc1cccc(N2CCN(c3nnnn3-c3ccccc3)CC2)c1`, the inhibition is -17.8% (inactive).

Turning to `Cc1ccc(C2CC(c3cccc(F)c3)=NN2C(=O)CN2CCC(Cc3ccccc3)CC2)cc1` (stereo unspecified), the inhibition was 42.1% (inactive).

In the case of `CCCc1cc(NCc2cccnc2)n2ncc(-c3ccccc3)c2n1`, the inhibition is 13.7% (inactive).

Regarding `O=S(=O)(Nc1nc2ccccc2s1)c1ccc(Br)s1`, the inhibition is 70.2% (active).

As for `CC1CC1C(=O)NCc1ccc(Oc2ccc(F)cc2)cc1` (stereo unspecified), the inhibition was -11.6% (inactive).

On to `CC(=NN=c1sc2ccccc2n1C)c1ccccc1Br`, for which the inhibition is 11.9% (inactive).

As for `O=C(COc1ccc(Cl)cc1)NC1(c2ccccc2)CCC1`, the inhibition was 29.4% (inactive).

On to `O=C(CCl)Nc1ncc(Cc2ccccc2Cl)s1`, for which the inhibition was 92.7% (active).

Take `CC(Oc1ccccc1)C(=O)Nn1cnc2c(cnn2-c2ccc(F)cc2)c1=O` (stereo unspecified): the inhibition was 70.4% (active).

For the compound `Cc1cc(NC(=O)CN2CCN(CC3CCCO3)CC2)ccc1Cl` (stereo unspecified), the inhibition was 66.5% (active).

With `Fc1ccc(NN=C2c3ccccc3-c3ccccc32)cc1`, the inhibition was 44.1% (inactive).

Consider `CCCn1ccnc1SCC(=O)NC(=O)NC12CC3CC(CC(C3)C1)C2`, for which the inhibition is 32.7% (inactive).

`COc1cccc(Nc2nc(C(N)CCc3ccccc3)cs2)n1` (stereo unspecified): the inhibition was 82.2% (active).

In the case of `Cn1nc(C(F)(F)F)cc1-c1ccc(C(=O)O)s1`, the inhibition was 46.4% (inactive).

Regarding `CCCCSc1nnc2c(n1)OC(C)(CC)Nc1ccccc1-2` (stereo unspecified), the inhibition is -11.3% (inactive).

Take `CCc1ccc(OCCn2c(CO)nc3ccccc32)cc1`: the inhibition is 34.1% (inactive).

In the case of `Cc1ccc(NC2CCCN(C(=O)c3cccs3)C2)cc1C` (stereo unspecified), the inhibition was 59.6% (active).

Turning to `CCOc1ccc(OCCCOc2ccc(Cl)c(C)c2)cc1`, the inhibition was 44.9% (inactive).

As to `C[C@@H]1[C@H]2C[C@@H](C[C@H]1NC(=O)c1ccc(Nc3cccc(C(F)(F)F)c3)nc1)C2(C)C`, the inhibition is 6.48% (inactive).

With `CC1CCc2sc(C(=O)NCc3ccc4c(c3)OCO4)cc2C1` (stereo unspecified), the inhibition was -11% (inactive).

As for `C=CCc1ccc(OC(C)C(=O)Nc2ccc(OC)cc2)c(OC)c1` (stereo unspecified), the inhibition is 30.5% (inactive).

As for `O=C(CCl)N1N=C(c2cccs2)CC1c1ccco1` (stereo unspecified), the inhibition was 101% (active).

As for `OCC1(Cc2cccc(C(F)(F)F)c2)CCN(c2ccc3ccccc3n2)CC1`, the inhibition was 22.1% (inactive).

Turning to `COc1ccccc1C(=O)Nc1ccc2c(c1)CN(Cc1c[nH]c3ccccc13)CC2`, the inhibition is 45.8% (inactive).

`CCC(Cc1c(I)cc(I)c(N)c1I)C(=O)O` (stereo unspecified): the inhibition was 84.2% (active).

Consider `COc1cccc(-c2ccccc2NC(=O)C2CCN(CCC(C)c3ccc(C)o3)CC2)c1` (stereo unspecified), for which the inhibition was 80.1% (active).

Consider `COc1ccc(C(CC(=O)c2cccs2)Sc2ccccc2NC(C)=O)cc1` (stereo unspecified), for which the inhibition was 53.2% (active).

As to `OCCn1c(CSc2nc3ccccc3o2)nc2ccc(Cl)cc21`, the inhibition is -42.1% (inactive).

Turning to `CC(CCC(=O)O)[C@H]1CCC2C3CC[C@@H]4C[C@H](O)CC[C@]4(C)C3C=C[C@@]21C` (stereo partly specified), the inhibition was 34.3% (inactive).

As to `CC(C)c1cc2c(c(O)c1O)[C@@]1(C(=O)O)CCCC(C)(C)C1CC2` (stereo partly specified), the inhibition was 48.2% (inactive).

As for `Oc1ccc(N2CCN(Cc3nc(-c4ccc(C(F)(F)F)cc4)no3)CC2)cc1`, the inhibition is 72.1% (active).

As to `CC(C)c1cc(=O)[nH]c(-n2nc(-c3cccs3)cc2NC(=O)c2cc3ccccc3o2)n1`, the inhibition is 100% (active).

With `N#Cc1nc(NC(=O)C2CC2c2ccc(Br)cc2)[nH]c1C#N` (stereo unspecified), the inhibition is 81.5% (active).

Turning to `CN1CC(C(=O)Nc2ccc3nc(C4CC4)oc3c2)CC1=O` (stereo unspecified), the inhibition is -6.81% (inactive).

For the compound `Cc1noc(-c2cc(Br)cc(Br)c2O)n1`, the inhibition is 101% (active).

Take `C=CCn1nnc(NC(=O)c2ccc(OCC(C)C)cc2)n1`: the inhibition was 30.5% (inactive).

Consider `CCCCCC(C)NC(=O)c1ccc([N+](=O)[O-])s1` (stereo unspecified), for which the inhibition was -12.6% (inactive).

Take `CCN(CC)CCCC(C)NC(=O)c1cc(-c2ccc(OC)cc2)nc2cc(C(C)(C)C)nn12` (stereo unspecified): the inhibition was 58.1% (active).

`CC1(C)CC(=O)C(Sc2ccc(Br)cc2)=C(O)C1`: the inhibition is 57.1% (active).

With `N#Cc1ccc(NS(=O)(=O)c2ccc(F)c(Cl)c2)nc1`, the inhibition was 27% (inactive).

For `COc1ccc(Br)cc1CN(C)CC(=O)Nc1cc(Cl)cc(Cl)c1`, the inhibition was -7.89% (inactive).

As to `CN(Cc1ccccc1)C(=O)NCCc1ccc2c(c1)CCO2`, the inhibition is 66.7% (active).

For the compound `Cc1cnc(C(=O)NCCc2ccccc2C)cn1`, the inhibition is 94.4% (active).

As to `CC(NC(=O)c1ccc(Oc2ccccc2)cc1)C1CCCO1` (stereo unspecified), the inhibition was 92.8% (active).

Consider `O=C1N(c2ccc3c(c2)OCO3)C(c2ccc(Cl)cc2)C1(F)F` (stereo unspecified), for which the inhibition is 89.3% (active).

With `C(=Nn1c(-c2ccco2)csc1=NC1CCCCC1)c1ccccn1`, the inhibition is -7.16% (inactive).

`N#Cc1cccc(C(=O)NCc2cccc(-c3ncc(-c4ccc(F)cc4)[nH]3)c2)c1`: the inhibition was 81.2% (active).

In the case of `C=CCSc1nnc(NC(=O)C2CCCCC2)s1`, the inhibition is 91.9% (active).

For the compound `Fc1cc(F)cc(Oc2ccc3c(C4CC4)noc3n2)c1`, the inhibition is 95.3% (active).

In the case of `Cc1ccsc1/C=C/c1cc(C(F)(F)F)[nH]c(=O)n1`, the inhibition was 36.8% (inactive).
